# Results filed as inconclusive are left out. Entries that show only a call come without a potency. Activity calls are given as the source filed them. Calls come from the whole dose curve; as a rule, active = well fitted inhibition curve with a large enough effect; inconclusive = small, poorly fitted or top-dose-only effect; inactive = no such curve, though single readings can be large or run the other way.
# Experiment: qHTS to identify inhibitors of the type 1 interferon - major histocompatibility complex class I in skeletal muscle: Secondary screen by immunofluorescence; note: nearly all actives have a fitted effect of over 70% in size
# Settings: C25cl48 myoblasts, IFN-b induced HLA-ABC immunofluorescence, 24 h, Viability; series mostly up to 49.8 µM
# Excerpt: Assay Submitter (PI): Travis B. Kinder Ph.D. & James Inglese Ph.D. Assay Development and Screening Technology Laboratory (ADST) National Center for Advancing Translational Sciences (NCATS), Rockville, MD National Institute of Health (NIH), Bethesda, Maryland Idiopathic inflammatory myopathies, collectively referred to as myositis, are a group of rare autoimmune diseases characterized by skeletal muscle inflammation, weakness, and usually accompanied by systemic pathologies of the skin, lungs, or vasculature. Current immunosuppressive therapies and glucocorticoids are often not curative and are accompanied by harsh side effects, especially in children with juvenile myositis. We initiated a drug repurposing and development program to identify more targeted, less toxic therapeutics to treat myositis. Although its cause is not known, muscle from a subset of patients have an abundance of the inflammatory type 1 interferon (IFN) and a down-stream product major histocompatibility complex class I (MHC class I), which are both thought to contribute to damage and weakness. We conducted quantitative high throughput screening (qHTS) on 6,576 compounds (4,679 unique) through a series of cell-based assays to identify those that inhibit the IFN-stimulated expression of MHC class I in muscle precursor cells (myoblasts). The compound identification and evaluation strategy utilized a primary screen with reporter-tagged MHC class I in genome-engineered myoblasts, ATP content counter screen for viability, HLA-ABC immunofluorescence secondary screen, and HLA-B RT-qPCR tertiary screen. To verify activity of compounds identified by qHTS in HLA-B HiBit reporter cells, compounds were assayed by high throughput HLA-ABC immunofluorescence. Briefly, 216 compounds identified from primary and counter screening as inhibitory with minimal cytotoxicity were dispensed into black/clear bottom […] using acoustic dispensing in an 11-point, 1:3 titration with a high final concentration of 50 uM. Normal immortalized human myoblasts C25cl48 were added to the plates with 4.0 ng/ml human IFN-beta for 24 hours, fixed, stained by immunofluorescence for HLA-ABC protein, nuclei, and cell body, and analyzed by laser scanning cytometry as described by Auld et al., 2006. References: Auld DS, Johnson RL, Zhang Y, Veith H, Jadhav A, Yasgar A, Simeonov A, Zheng W, Martinez ED, Westwick JK, Austin CP, Inglese J. 2006. Fluorescent protein-based cellular assays analyzed by laser-scanning microplate cytometry in 1536-well plate format. Methods Enzymol 414:566-89. doi:10.1016/S0076-6879(06)14029-X
# PROTOCOL TABLE (as described by Inglese et al., 2007) SEQUENCE No. (e.g., 1, 2, 3, etc.); […] (e.g., Cells, Incubation, Reagent, etc.); VALUE; DESCRIPTION 0; Compounds; 25 nl; Follow-up compounds dispensed at 25 nl/well with Labcyte Echo 655 acoustic dispenser in triplicate Aurora ChemLib 1536K black/clear bottom, low base, TC 1536-well plates (00019324). Also dispensed 25 nl/well DMSO control, ruxolitinib IFN-b inhibitor control titration, and digitonin cytotoxic control 1a; Cells; 5 uL; Multidrop Combi (Thermo Scientific) to seed 125 cells/well into eight plates in 5 ul/well of iHSKM growth medium (GM) without dexamethasone into columns 1+2. Add metal lids with gas-exchange holes 1b; Cells; 5 uL; Multidrop Combi (Thermo Scientific) to seed 125 cells/well into eight plates in 5 ul/well of iHSKM GM without dexamethasone + 4 ng/ml IFN-b into columns 3 - 48. […]
# Potency is the fitted concentration of half-maximal effect.
row,Structure (SMILES),Potency
1,CCS(=O)(=O)N1CC(CC#N)(n2cc(-c3ncnc4[nH]ccc34)cn2)C1,inactive
2,CC(=O)OCC(=O)[C@@]12OC(C)(C)O[C@@H]1C[C@H]1[C@@H]3C[C@H](F)C4=CC(=O)C=C[C@]4(C)[C@@]3(F)[C@@H](O)C[C@@]12C,inactive
3,CC[C@@]1(O)C(=O)OCc2c1cc1n(c2=O)Cc2cc3c(CN(C)C)c(O)ccc3nc2-1,inactive
4,Nc1nc(Nc2ccc(S(N)(=O)=O)cc2)nn1C(=O)c1c(F)cccc1F,inactive
5,Fc1cccc(-n2cnc3c(NCc4nc5c(F)c(F)ccc5[nH]4)nc(N4CCOCC4)nc32)c1,inactive
6,C[C@]12CCC(=O)C=C1CC[C@H]1[C@@H]3CC[C@](O)(C(=O)CO)[C@@]3(C)C[C@H](O)[C@@]12F,inactive
7,Cc1ccc(NC(=O)NCc2ccc3c(c2)CN(C2CCC(=O)NC2=O)C3=O)cc1Cl (stereo not given),inactive
8,N#CC[C@H](C1CCCC1)n1cc(-c2ncnc3[nH]ccc23)cn1,inactive
9,CC(C)(C)c1nc(-c2cccc(NS(=O)(=O)c3c(F)cccc3F)c2F)c(-c2ccnc(N)n2)s1,inactive
10,C=CC(=O)N1CC/C(=C\c2ccc(F)c([N+](=O)[O-])c2)C(=O)/C(=C/c2ccc(F)c([N+](=O)[O-])c2)C1,0.408 µM (active)
11,CCOC(=O)C1=C(C)NC2=C(C(=O)CC(C)(C)C2)C1c1ccc(-c2ccccc2)cc1 (stereo not given),inactive
12,OC1CCC(Oc2cccc3cnc(Nc4ccc5nc[nH]c5c4)nc23)CC1 (stereo not given),inactive
13,N#CCC1(n2cc(-c3ncnc4[nH]ccc34)cn2)CN(C2CCN(C(=O)c3ccnc(C(F)(F)F)c3F)CC2)C1,inactive
14,CC(C)c1cnn2c(NCc3ccccc3)cc(N[C@@H](CO)[C@H](O)CO)nc12,inactive
15,COc1ccc(-c2nc(N3CCOCC3)c3sc(CN(C)c4ncc(C(=O)NO)cn4)cc3n2)cn1,inactive
16,CN1CCN(C(=O)c2ccc3cc(CCNc4ncnc5ccc(C#N)cc45)ccc3c2)CC1,inactive
17,CCc1cc(C(N)=O)ccc1-n1nc(C(C)C)c2c(-n3cnc(-c4cnn(C)c4)c3)ccnc21,inactive
18,Cc1cc2c(cc1CC(=O)c1sccc1S(=O)(=O)Nc1onc(C)c1Cl)OCO2,inactive
19,CCNC(=O)c1noc(-c2cc(C(C)C)c(O)cc2O)c1-c1ccc(CN2CCOCC2)cc1,inactive
20,COC(=O)c1nc(Cl)c(Cl)nc1N,9.13 µM (active)

row,Structure (SMILES),Potency
1,Cc1ccc(-c2ncn(-c3ccc(Nc4nccc(-c5cccc(N6CCOCC6)c5)n4)cc3)n2)cn1,inactive
2,C[C@]12C=CC(=O)C=C1CC[C@H]1[C@@H]3C[C@@H](O)[C@](O)(C(=O)CO)[C@@]3(C)C[C@H](O)[C@@]12F,inactive
3,CC(C)c1c2cc(-c3ccnc(NC4CCC(NC5CCOCC5)CC4)n3)ccc2nn1C (stereo not given),inactive
4,CC(C)[C@H](C(=O)Nc1ccc(C(=O)NO)cc1)c1ccccc1,inactive
5,O=C(/C=C/c1ccc(CN(CCO)CCc2c[nH]c3ccccc23)cc1)NO,inactive
6,OCCCNc1cc(-c2ccnc(Nc3cccc(Cl)c3)n2)ccn1,inactive
7,COc1cc2c(cc1-c1c(C)noc1C)ncc1[nH]c(=O)n([C@H](C)c3ccccn3)c12,inactive
8,C=C1C(=O)O[C@@H]2[C@H]3O[C@]3(C)CCC=C(C)CC[C@@H]12,8.14 µM (active)
9,C=CCNC1=C2C[C@@H](C)C[C@H](OC)[C@H](O)[C@@H](C)/C=C(\C)[C@H](OC(N)=O)[C@@H](OC)/C=C\C=C(/C)C(=O)NC(=CC1=O)C2=O,inactive
10,Cc1oncc1C(=O)Nc1ccc(C(F)(F)F)cc1,inactive
11,Cc1ncc(-c2ccnc(Nc3ccc(S(C)(=O)=O)cc3)n2)n1C(C)C,inactive
12,Cc1ccc(C(N)=O)cc1Nc1nccc(-c2cn(C(C)C)c3cnccc23)n1,inactive
13,CNC(=O)c1ccc(Nc2ncc(C(F)(F)F)c(NCc3nccnc3N(C)S(C)(=O)=O)n2)cc1,inactive
14,CCN(CC)CCOc1ccc(Nc2ncc3cc(-c4c(Cl)cccc4Cl)c(=O)n(C)c3n2)cc1,9.13 µM (active)
15,C[C@H](NC(=O)/C(C#N)=C/c1cccc(Br)n1)c1ccccc1,12.9 µM (active)
16,CN(C)c1ccc(C(=O)NCCCCCCC(=O)NO)cc1,inactive
17,Cc1nc(Nc2n[nH]c3c2CN(C(=O)N[C@H](CN(C)C)c2ccccc2)C3(C)C)c2sccc2n1,inactive
18,COc1ccc(CNc2nc(N(CCO)CCO)nc3c2ncn3C(C)C)cc1,inactive
19,CCCC(=O)O[C@]1(C(=O)CO)CC[C@H]2[C@@H]3CCC4=CC(=O)CC[C@]4(C)[C@H]3[C@@H](O)C[C@@]21C,inactive
20,Cc1cnc(Nc2ccc(N3CCN(C)CC3)cc2)nc1Nc1cccc(S(=O)(=O)NC(C)(C)C)c1,20.5 µM (active)
